# Where “and” joins values, the source holds several entries; their conditions need not be identical. Equal values may be shown once. Records with an inconclusive call do not appear. Calls of active or inactive are those of the source. Unless noted, calls follow the shape of the dose curve; as a rule, active = well fitted curve in the direction sought with a large enough effect; inconclusive = small, poorly fitted or top-dose-only effect, or another doubt; inactive = no such curve, though single readings can be large; an effect the other way counts as inactive or inconclusive.
# Experiments:
# [1] = molecular target: Cytochrome P450 2C9 (Homo sapiens) (UniProt P11712); assay: qHTS Assay for Inhibitors and Substrates of Cytochrome P450 2C9 (AID 883); also: potency is read from the fitted curve at half-maximal effect; nearly all actives have a fitted effect of over 60% in size
# Procedure, shortened: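 Turnover of Luciferin-H (100uM, KM) by 10nM human CYP2C9 was measured over 60 min at 37C with NADPH regeneration; inhibitors and some substrates reduce luminescence. Data normalized to sulphaphenazole 57uM.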
# [2] = molecular target: Cytochrome P450 3A4 (Homo sapiens) (UniProt P08684); assay: qHTS Assay for Inhibitors and Substrates of Cytochrome P450 3A4 (AID 884); also: nearly all actives have a fitted effect of over 50% in size; also: potency is read from the fitted curve at half-maximal effect
# Procedure, shortened: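 20 nM human CYP3A4 with 25 uM Luciferin-PPXE (at KM) in 200 mM KPO4, preincubated 10 min with compound; NADPH regeneration started a 60 min RT reaction. Luciferin detected by luminescence, normalized to 57 uM ketoconazole as full inhibition.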
# [3] = molecular target: Cytochrome P450 3A4 (Homo sapiens) (UniProt P08684); assay: qHTS Assay for Activators of Cytochrome P450 3A4 (AID 885); also: nearly all actives have a fitted effect of over 65% in size
# Procedure, shortened: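 Human CYP3A4 (20 nM) with Luciferin-PPXE at 25 uM (its KM) in 200 mM KPO4; 10 min compound preincubation, then NADPH regeneration and 60 min reaction at RT. Luciferin read by luminescence; normalized to 57 uM ketoconazole full inhibition.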
# [4] = molecular target: Cytochrome P450 2C19 (Homo sapiens) (UniProt P33261); assay: qHTS Assay for Inhibitors and Substrates of Cytochrome P450 2C19 (AID 899); also: potency is read from the fitted curve at half-maximal effect; nearly all actives have a fitted effect of over 60% in size
# Procedure, shortened: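 Reactions contain 5nM enzyme, 10uM Luciferin-H EGE (KM) and 50mM KPO4; compound preincubates 10 min at 37C, NADPH regeneration starts turnover for 60 min. Luminescence after detection reagent gives activity.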
# [5] = qHTS Assay for Lipid Storage Modulators (AID 1519; calls by dose curve); conditions: Drosophila S3 cells, BODIPY lipid droplet/cell ratio, laser cytometry, cells loaded with oleic acid
# Procedure, shortened: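 Cells seeded at 5,000 per well were treated with compounds over a concentration series and loaded with oleic acid (400 uM, as added). Lipid droplet fluorescence (488 nm excitation, 500-530 nm channel) was read by laser-scanning cytometry and normalized to 20 uM Triacsin C.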
# [6] = Confirmation and Secondary Assay for Modulators of Hemoglobin Beta Chain Splicing at IVS2 654 locus (AID 910);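 also: HeLa cells stably carrying EGFP split by mutant beta-globin IVS2-654 intron; per-well total GFP intensity by laser scanning cytometry after 2-day treatment; % of control where 0% means no effect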
# Procedure, shortened: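 Readout: per-well total peak green fluorescence (488 nm ex, 500–520 nm em) from objects 5–250 µm, reflecting correct splicing of an EGFP-654 reporter. Compounds were applied for 2 days at 37 °C to overnight-plated HeLa EGFP-654 cells; controls were DMSO and 500 nM IVS2-654 PNA.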
# [7] = Confirmation and Secondary Assay for Modulators of Hemoglobin Beta Chain Splicing at IVS2 705 locus (AID 930);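 also: HeLa cells stably expressing the EGFP-705 splicing reporter; GFP fluorescence per well restored by corrected splicing of the IVS2-705 intron in EGFP; % of control where 0% means no effect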
# Procedure, shortened: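 First, HeLa EGFP-705 cells are seeded at 500/well in Optimem with 2% FCS and left overnight. Next, compound or DMSO is added for 2 days. Finally wells are laser-scanned and total peak GFP intensity scored.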
# [8] = molecular target: Estrogen receptor (Homo sapiens) (UniProt P03372); assay: qHTS assay for small molecule antagonists of estrogen receptor alpha signaling (AID 588513; active = well fitted curve in the direction sought with a large enough effect in the signal ratio, with a control signal flat, not every such curve was filed as active; the % refers to the signal ratio; also: % is scaled to controls: 0 for no effect and ±100 for the full control effect)
# Procedure, shortened: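 ER-alpha-UAS-bla GripTite HEK 293 cells in 2% charcoal/dextran-treated FBS medium; compounds titrated (1:2, duplicate), then stimulated with 0.5 nM 17-beta-estradiol for 18 h at 37C. CCF4 beta-lactamase fluorescence; Hill-fit IC50 and efficacy.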
# [9] = molecular target: Estrogen receptor (Homo sapiens) (UniProt P03372); assay: qHTS assay for small molecule agonists of estrogen receptor alpha signaling (AID 588514; calls by dose curve;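 also: 0% = vehicle only and 100% = reference agonist; nearly all actives have a fitted effect of over 70% in size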)
# Procedure, shortened: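 ER-alpha-UAS-bla GripTite HEK 293 cells in medium with 2% charcoal/dextran-treated FBS were treated with compound titrations at 37 C for 18 hrs; beta-lactamase reporter read by CCF4 fluorescence after 2 hrs at RT.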
# [10] = molecular target: Peroxisome proliferator-activated receptor delta (Homo sapiens) (UniProt Q03181); assay: qHTS assay for small molecule agonists of peroxisome proliferator-activated receptor delta signaling (AID 588534; calls by dose curve;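 also: 0% = DMSO basal wells and 100% = positive control agonist at 10 µM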)
# Procedure, shortened: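 Cell-based beta-lactamase reporter assay run in agonist mode: cells seeded and incubated 5 hrs at 37 C, compounds added and incubated 18 hrs at 37 C. CCF4 dye fluorescence read after 2 hrs at RT; EC50 and efficacy from Hill fits.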
# [11] = qHTS assay for small molecule antagonists of peroxisome proliferator-activated receptor delta signaling (AID 588535; active = well fitted inhibition curve with a large enough effect in the signal ratio, with a control signal flat, not every such curve was filed as active; the % refers to the signal ratio;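 as to max response: cells co-treated with a PPAR-delta agonist as stimulator during compound exposure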); conditions: HEK293T PPARd-UAS-bla, beta-lactamase FRET ratio, 18 h; 460 nm channel
# Procedure, shortened: (§1)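 Cell-based beta-lactamase assay in antagonist mode: 4000 HEK293T PPAR-delta-UAS-bla cells per well, 5 hr preincubation then 18 hr compound incubation at 37 C. IC50 obtained by Hill equation fitting.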
# [12] = molecular target: Peroxisome proliferator-activated receptor delta (Homo sapiens) (UniProt Q03181); assay: as above
# Procedure, shortened: as §1
# [13] = molecular target: Peroxisome proliferator-activated receptor gamma (Homo sapiens) (UniProt P37231); assay: qHTS assay for small molecule agonists of peroxisome proliferator-activated receptor gamma signaling (AID 588536; active = well fitted curve in the direction sought with a large enough effect in the signal ratio, with a control signal flat, not every such curve was filed as active; the % refers to the signal ratio;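 also: 0% = DMSO basal wells and 100% = rosiglitazone at 2 µM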)
# Procedure, shortened: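 GeneBLAzer PPAR-gamma-UAS-bla HEK293 cells in 1% charcoal/dextran-treated FBS medium were treated 16 h at 37 C with compounds. Beta-lactamase activity was read by CCF4 ratio (460/530 nm). Response was normalized to 2 uM rosiglitazone (100%) and DMSO, then Hill-fitted for EC50 and efficacy.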
# [14] = molecular target: Peroxisome proliferator-activated receptor gamma (Homo sapiens) (UniProt P37231); assay: qHTS assay for small molecule antagonists of peroxisome proliferator-activated receptor gamma signaling (AID 588537; active = well fitted inhibition curve with a large enough effect in the signal ratio, with a control signal flat, not every such curve was filed as active; the % refers to the signal ratio;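 also: reporter cells co-stimulated with 50 nM rosiglitazone agonist during compound treatment; % of control where 0% means no effect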)
# Procedure, shortened: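 Inhibitors of agonist-stimulated UAS-bla reporter activity were sought in HEK293 cells; rosiglitazone (50 nM) defined full signal and DMSO baseline. Curves fitted to Hill model gave IC50 and efficacy.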
# [15] = molecular target: Vitamin D3 receptor (Homo sapiens) (UniProt P11473); assay: qHTS assay for small molecule antagonists of vitamin D receptor signaling (AID 588541; calls by dose curve;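 also: receptor activated by calcitriol during compound treatment; % is scaled to controls: 0 for no effect and ±100 for the full control effect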)
# Procedure, shortened: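 Antagonist-mode beta-lactamase reporter assay: HEK293T VDR-UAS-bla cells were exposed to titrated compound alongside 1-alpha,25-dihydroxyvitamin D3 at 3 nM final for 16 h. Values were normalized to the 50 nM agonist control and DMSO basal, with IC50 and efficacy from Hill equation fits.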
# [16] = molecular target: Vitamin D3 receptor (Homo sapiens) (UniProt P11473); assay: qHTS assay for small molecule agonists of vitamin D receptor signaling (AID 588543; calls by dose curve;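 also: 0% = DMSO basal and 100% = reference agonist control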)
# Procedure, shortened: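 VDR-UAS-bla HEK293T cells, 2000/well, 2% charcoal-stripped FBS; compound titration 16 h at 37 C; CCF4 beta-lactamase ratio read. Normalized to 50 nM 1-alpha,25-dihydroxyvitamin D3 (100%) and DMSO; Hill fit gives EC50, efficacy.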
# [17] = qHTS assay for small molecule agonists of retinoid X receptor alpha signaling (AID 588544; calls by dose curve;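 as to activation: 0% = DMSO basal wells and 100% = reference agonist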); conditions: HEK293T RXRa-UAS-bla, beta-lactamase reporter, 18 h; 530 nm emission
# [18] = molecular target: Retinoic acid receptor RXR-alpha (Homo sapiens) (UniProt P19793); assay: as above
# [19] = qHTS assay for small molecule antagonists of retinoid X receptor alpha signaling (AID 588546; active = well fitted inhibition curve with a large enough effect in the signal ratio, with a control signal flat, not every such curve was filed as active; the % refers to the signal ratio;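 also: cells stimulated with 9-cis-retinoic acid as agonist; % is scaled to controls: 0 for no effect and ±100 for the full control effect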); conditions: HEK293T RXRa-UAS-bla, beta-lactamase ratio, antagonist mode; measured here: W530 green channel, cytotoxicity proxy
# Procedure, shortened: (§2)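 Beta-lactamase reporter inhibition, read as CCF4 fluorescence ratio (ex 405, em 460/530 nm) after 2 h at RT. HEK293T UAS-bla cells, 2500/well, were stimulated with 9-cis-RA at 500 or 100 nM final alongside test compound for 18 h at 37 C.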
# [20] = molecular target: Retinoic acid receptor RXR-alpha (Homo sapiens) (UniProt P19793); assay: as above; conditions: HEK293T RXRa-UAS-bla, beta-lactamase ratio, antagonist mode
# Procedure, shortened: as §2
# [21] = molecular target: Thyroid hormone receptor beta (Homo sapiens) (UniProt P10828); assay: qHTS assay for small molecule antagonists of thyroid hormone receptor beta signaling (AID 588547; active = well fitted inhibition curve with a large enough effect in the signal ratio, with a control signal flat, not every such curve was filed as active; the % refers to the signal ratio;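 also: cells stimulated with 0.4 nM T3 agonist during compound exposure; % is scaled to controls: 0 for no effect and ±100 for the full control effect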); conditions: TR-UAS-bla HEK293, beta-lactamase ratio, antagonist mode, 18 h
# Procedure, shortened: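 Inhibition of T3-driven (0.4nM final) beta-lactamase reporter activity was measured over 0.59 nM to 92 uM compound after 18 h at 37 C. The cells were GripTite HEK293 TR-UAS-bla in charcoal/dextran-stripped serum, with CCF4 ratio read-out and IC50 from Hill fits.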
# [22] = qHTS assay for small molecule agonists of the antioxidant response element (ARE) signaling pathway (AID 651741; active = well fitted activation curve with a large enough effect in the signal ratio; the % refers to the signal ratio; also: % of control where 0% means no effect)
# Procedure, shortened: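 Seeding 2,000 ARE-bla HepG2 cells per well preceded a 5 h incubation at 37 C/5% CO2 and a 16 h compound exposure at 37 C. Beta-lactamase reporter activity was then quantified by fluorescence after 2 h with LiveBLAzer B/G FRET substrate.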
# [23] = molecular target: Peroxisome proliferator-activated receptor alpha (Homo sapiens) (UniProt Q07869); assay: qHTS assay for small molecule agonists of the peroxisome proliferator-activated receptor alpha (PPARalpha) signaling pathway (AID 651778); conditions: PathHunter PPARalpha complementation, chemiluminescence, 6 h; stronger effect = higher value; also: % of control where 0% means no effect
# Procedure, shortened: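 Chemiluminescence from complemented enzyme reported PPARalpha activation in cells after 6 hr of compound treatment at 37 C. The detection reagent was incubated for 60 min at room temperature, and compounds were scored as agonists.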
# [24] = qHTS assay for small molecule agonists of the antioxidant response element (ARE) signaling pathway measured by Nrf2-dependant transcriptional activity (AID 720636; active = well fitted curve in the direction sought with a large enough effect in the repeat runs; an effect the other way counts as inactive or inconclusive; also: % of control where 0% means no effect)
# Procedure, shortened: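 Quantitative HTS format in HepG2 cells stably expressing an ARE-luciferase reporter; 16 hr compound treatment at 37 C, luciferase signal detected with ONE-Glo.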
# [25] = qHTS assay for small molecule agonists of the antioxidant response element (ARE) signaling pathway measured by Nrf2-dependant transcriptional activity - cell viability counter screen (AID 720653; active = well fitted curve in the direction sought with a large enough effect in the repeat runs; an effect the other way counts as inactive or inconclusive; also: % is scaled to controls: 0 for no effect and ±100 for the full control effect); conditions: ARE-bla HepG2 viability, CellTiter-Glo ATP luminescence, 16 h; stronger effect = lower value
# Procedure, shortened: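 Cytotoxicity counter screen: intracellular ATP quantified by CellTiter-Glo luminescence in the same ARE-bla HepG2 plates, after 16 h compound exposure and a 2 h beta-lactamase substrate step.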
# [26] = qHTS assay for cell viability of HEK293 cells (AID 743288); conditions: ATP luminescence (CellTiter-Glo), 18 h; max response: stronger effect = lower value; also: % is scaled to controls: 0 for no effect and ±100 for the full control effect; nearly all actives have a fitted effect of over 50% in size
# Procedure, shortened: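 Parental HEK293 cells, 2,000 per well, preincubated at least 5 h at 37 C, then exposed to compounds in DMSO for 18 h at 37 C. Viability by CellTiter-Glo ATP luminescence after 30 min at room temperature.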
# [27] = qHTS assay for cell viability of the p53RE-bla HCT-116 cell line (AID 743292); also: % is scaled to controls: 0 for no effect and ±100 for the full control effect; nearly all actives have a fitted effect of over 55% in size
# Procedure, shortened: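 Viability of compound-treated p53RE-bla HCT-116 cells is taken from ATP-dependent luciferase luminescence. Treatment lasts 16 h at 37 C after a 5 h settling period; detection follows 30 min at room temperature.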
# [28] = molecular target: Nuclear receptor subfamily 1 group I member 2 (Rattus norvegicus) (UniProt Q9R1A7); assay: qHTS assay for small molecule activators of the rat pregnane X receptor (rPXR) signaling pathway (AID 651751; call rule not given here; also: 0% is about no effect); conditions: rPXR reporter cells, luciferase (One-Glo), 24 h
# [29] = qHTS assay for small molecule activators of the human pregnane X receptor (PXR) signaling pathway (AID 720659; call rule not given here; also: 0% is about no effect)
# [30] = measured here: cell count channel max response
# [31] = measured here: lipid channel max response
# Sequence of Peroxisome proliferator-activated receptor delta (Homo sapiens) (Q03181 whole entry, looked up): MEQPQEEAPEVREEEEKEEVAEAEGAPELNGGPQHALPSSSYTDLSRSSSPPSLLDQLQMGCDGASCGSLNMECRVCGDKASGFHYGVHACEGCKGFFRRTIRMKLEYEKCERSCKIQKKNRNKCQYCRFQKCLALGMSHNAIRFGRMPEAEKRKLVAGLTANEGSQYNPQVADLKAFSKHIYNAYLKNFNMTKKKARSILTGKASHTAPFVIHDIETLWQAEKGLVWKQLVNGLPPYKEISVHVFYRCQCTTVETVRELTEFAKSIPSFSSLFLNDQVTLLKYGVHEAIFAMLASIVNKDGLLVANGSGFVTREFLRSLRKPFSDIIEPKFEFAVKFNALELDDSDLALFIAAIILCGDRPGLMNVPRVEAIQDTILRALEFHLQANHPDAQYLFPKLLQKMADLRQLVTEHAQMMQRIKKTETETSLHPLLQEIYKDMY
# Sequence of Estrogen receptor (Homo sapiens) (P03372 whole entry, looked up): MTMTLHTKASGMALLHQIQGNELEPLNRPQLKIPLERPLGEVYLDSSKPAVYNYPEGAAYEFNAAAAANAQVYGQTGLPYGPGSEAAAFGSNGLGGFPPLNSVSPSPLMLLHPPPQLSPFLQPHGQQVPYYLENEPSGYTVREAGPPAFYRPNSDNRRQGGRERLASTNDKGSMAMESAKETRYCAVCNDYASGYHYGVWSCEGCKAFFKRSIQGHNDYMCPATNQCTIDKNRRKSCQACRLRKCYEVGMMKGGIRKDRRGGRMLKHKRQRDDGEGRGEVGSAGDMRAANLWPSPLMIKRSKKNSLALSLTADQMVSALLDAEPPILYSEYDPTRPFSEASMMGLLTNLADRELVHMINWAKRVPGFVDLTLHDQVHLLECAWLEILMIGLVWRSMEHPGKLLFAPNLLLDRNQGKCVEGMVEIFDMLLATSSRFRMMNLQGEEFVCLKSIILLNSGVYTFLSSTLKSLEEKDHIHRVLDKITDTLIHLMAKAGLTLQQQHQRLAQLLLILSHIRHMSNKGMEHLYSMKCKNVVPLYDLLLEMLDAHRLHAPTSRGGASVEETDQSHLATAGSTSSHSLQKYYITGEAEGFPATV
# Sequence of Cytochrome P450 3A4 (Homo sapiens) (P08684 whole entry, looked up): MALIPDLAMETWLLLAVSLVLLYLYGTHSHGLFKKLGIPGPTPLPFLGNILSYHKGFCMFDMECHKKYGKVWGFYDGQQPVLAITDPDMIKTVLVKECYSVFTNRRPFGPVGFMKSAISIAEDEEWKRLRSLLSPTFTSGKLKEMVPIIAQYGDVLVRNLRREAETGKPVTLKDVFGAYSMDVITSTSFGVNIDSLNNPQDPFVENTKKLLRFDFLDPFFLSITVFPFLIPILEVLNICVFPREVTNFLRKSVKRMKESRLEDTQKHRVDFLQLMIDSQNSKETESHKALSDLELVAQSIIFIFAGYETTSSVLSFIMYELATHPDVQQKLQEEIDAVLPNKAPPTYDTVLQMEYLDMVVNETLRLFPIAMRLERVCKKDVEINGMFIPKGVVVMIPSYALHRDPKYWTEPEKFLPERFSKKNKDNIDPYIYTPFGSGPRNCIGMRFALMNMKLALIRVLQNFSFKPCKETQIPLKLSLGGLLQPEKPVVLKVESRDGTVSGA
# Sequence of Vitamin D3 receptor (Homo sapiens) (P11473 whole entry, looked up): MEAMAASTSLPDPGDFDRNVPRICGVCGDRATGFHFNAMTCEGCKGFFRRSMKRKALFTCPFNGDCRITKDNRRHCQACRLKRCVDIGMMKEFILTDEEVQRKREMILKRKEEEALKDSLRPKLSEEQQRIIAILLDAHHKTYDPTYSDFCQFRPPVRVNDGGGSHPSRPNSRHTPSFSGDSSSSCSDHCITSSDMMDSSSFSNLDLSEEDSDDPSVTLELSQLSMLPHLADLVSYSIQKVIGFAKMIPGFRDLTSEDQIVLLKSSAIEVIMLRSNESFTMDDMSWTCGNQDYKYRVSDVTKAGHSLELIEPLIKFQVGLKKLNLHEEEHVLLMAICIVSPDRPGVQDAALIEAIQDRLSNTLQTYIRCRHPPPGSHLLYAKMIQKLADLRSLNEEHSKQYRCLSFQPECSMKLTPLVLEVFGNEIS
# Sequence of Thyroid hormone receptor beta (Homo sapiens) (P10828 whole entry, looked up): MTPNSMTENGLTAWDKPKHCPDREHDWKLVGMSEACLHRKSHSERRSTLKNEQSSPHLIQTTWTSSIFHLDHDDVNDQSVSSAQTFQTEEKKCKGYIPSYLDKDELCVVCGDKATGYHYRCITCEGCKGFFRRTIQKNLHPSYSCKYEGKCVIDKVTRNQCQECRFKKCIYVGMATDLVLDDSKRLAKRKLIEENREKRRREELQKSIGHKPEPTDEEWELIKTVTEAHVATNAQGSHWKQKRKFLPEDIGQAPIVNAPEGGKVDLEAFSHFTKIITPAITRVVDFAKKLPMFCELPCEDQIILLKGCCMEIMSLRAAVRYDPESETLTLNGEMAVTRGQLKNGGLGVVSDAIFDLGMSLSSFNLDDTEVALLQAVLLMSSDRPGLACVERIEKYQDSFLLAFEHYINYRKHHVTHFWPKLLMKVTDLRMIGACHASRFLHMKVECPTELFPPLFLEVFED
# Sequence of Nuclear receptor subfamily 1 group I member 2 (Rattus norvegicus) (Q9R1A7 whole entry, looked up): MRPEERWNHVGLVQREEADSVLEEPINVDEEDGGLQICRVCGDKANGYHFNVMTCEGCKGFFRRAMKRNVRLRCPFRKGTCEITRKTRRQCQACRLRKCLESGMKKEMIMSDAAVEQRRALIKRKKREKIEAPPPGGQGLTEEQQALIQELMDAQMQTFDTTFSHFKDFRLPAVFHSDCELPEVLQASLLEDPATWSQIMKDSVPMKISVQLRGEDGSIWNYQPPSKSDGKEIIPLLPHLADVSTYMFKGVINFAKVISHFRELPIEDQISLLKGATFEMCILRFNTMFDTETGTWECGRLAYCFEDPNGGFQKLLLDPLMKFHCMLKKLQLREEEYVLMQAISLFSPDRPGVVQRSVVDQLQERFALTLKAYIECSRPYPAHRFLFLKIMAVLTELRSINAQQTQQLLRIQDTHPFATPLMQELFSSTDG
# Sequence of Peroxisome proliferator-activated receptor alpha (Homo sapiens) (Q07869 whole entry, looked up): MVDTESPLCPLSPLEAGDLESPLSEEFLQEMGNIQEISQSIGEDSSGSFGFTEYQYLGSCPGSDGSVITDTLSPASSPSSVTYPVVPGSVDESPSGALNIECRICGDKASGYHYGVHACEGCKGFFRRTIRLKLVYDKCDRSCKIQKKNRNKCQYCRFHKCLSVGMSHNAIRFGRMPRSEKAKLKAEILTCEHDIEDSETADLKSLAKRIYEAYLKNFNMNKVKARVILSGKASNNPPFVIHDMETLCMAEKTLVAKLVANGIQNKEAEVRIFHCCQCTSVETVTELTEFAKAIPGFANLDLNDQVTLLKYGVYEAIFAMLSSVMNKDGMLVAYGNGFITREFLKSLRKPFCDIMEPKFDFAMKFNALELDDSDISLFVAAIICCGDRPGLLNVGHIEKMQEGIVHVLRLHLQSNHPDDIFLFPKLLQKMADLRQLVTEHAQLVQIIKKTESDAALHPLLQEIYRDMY
# Sequence of Retinoic acid receptor RXR-alpha (Homo sapiens) (P19793 whole entry, looked up): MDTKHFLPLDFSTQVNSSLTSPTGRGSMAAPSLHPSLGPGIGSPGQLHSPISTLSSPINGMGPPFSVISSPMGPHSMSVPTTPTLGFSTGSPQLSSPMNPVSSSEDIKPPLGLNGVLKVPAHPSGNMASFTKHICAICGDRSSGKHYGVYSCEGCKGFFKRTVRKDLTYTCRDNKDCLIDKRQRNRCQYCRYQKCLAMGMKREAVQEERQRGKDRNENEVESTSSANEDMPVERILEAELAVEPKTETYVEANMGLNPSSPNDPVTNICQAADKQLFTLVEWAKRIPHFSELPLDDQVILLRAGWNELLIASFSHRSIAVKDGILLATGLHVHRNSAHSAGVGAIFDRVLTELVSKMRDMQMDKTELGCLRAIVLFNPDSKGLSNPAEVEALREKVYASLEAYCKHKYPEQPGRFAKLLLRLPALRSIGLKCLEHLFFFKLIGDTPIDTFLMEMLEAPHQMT
# Sequence of Peroxisome proliferator-activated receptor gamma (Homo sapiens) (P37231 whole entry, looked up): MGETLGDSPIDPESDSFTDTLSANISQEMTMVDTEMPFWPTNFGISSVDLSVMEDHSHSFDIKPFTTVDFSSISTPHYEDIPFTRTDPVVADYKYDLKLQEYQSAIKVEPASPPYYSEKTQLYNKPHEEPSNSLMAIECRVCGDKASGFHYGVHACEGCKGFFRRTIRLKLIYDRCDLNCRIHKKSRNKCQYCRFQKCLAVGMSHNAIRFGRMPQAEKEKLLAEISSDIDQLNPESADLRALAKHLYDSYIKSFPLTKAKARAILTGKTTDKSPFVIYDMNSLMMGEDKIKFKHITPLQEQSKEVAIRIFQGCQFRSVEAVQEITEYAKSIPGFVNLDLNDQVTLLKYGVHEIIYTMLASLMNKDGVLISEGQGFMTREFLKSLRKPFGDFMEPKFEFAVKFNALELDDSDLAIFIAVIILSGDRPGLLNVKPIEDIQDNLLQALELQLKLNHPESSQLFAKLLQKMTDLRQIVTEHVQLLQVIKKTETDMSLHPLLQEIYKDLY
# Sequence of Cytochrome P450 2C19 (Homo sapiens) (P33261 whole entry, looked up): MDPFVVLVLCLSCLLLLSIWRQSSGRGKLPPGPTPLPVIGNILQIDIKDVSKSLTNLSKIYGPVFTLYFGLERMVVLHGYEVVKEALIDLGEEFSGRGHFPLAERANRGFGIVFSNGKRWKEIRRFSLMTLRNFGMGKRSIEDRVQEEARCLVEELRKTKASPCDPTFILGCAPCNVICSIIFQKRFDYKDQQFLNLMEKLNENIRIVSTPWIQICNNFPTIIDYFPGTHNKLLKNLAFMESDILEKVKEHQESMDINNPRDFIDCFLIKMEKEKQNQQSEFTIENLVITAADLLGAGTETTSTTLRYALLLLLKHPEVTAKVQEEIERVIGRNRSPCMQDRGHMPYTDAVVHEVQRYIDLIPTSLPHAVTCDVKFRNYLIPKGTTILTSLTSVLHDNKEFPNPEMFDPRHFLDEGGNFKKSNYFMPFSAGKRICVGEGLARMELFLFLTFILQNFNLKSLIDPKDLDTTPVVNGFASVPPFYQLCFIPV
compound,measurement,setting,value
COc1cc(CNC(=O)CCCC/C=C\C(C)C)ccc1O,Potency,[1],3.98 µM (active)
same,Potency,[2],7.94 µM (active)
same,Potency,[3],inactive
same,Potency,[4],10 µM (active)
same,"activity change, negative = inhibition",[5]; at 25.7 µM (top of the series),-6.95% (inactive)
same,max response,[5]; [30],-15.8%
same,max response,[5]; [31],-21%
CNC(=O)CSP(=S)(OC)OC,Potency,[2],inactive
same,Potency,[6],inactive
same,Potency,[7],inactive
same,"activity change, negative = inhibition",[5]; at 57.5 µM (top of the series),4.16% (inactive)
same,max response,[5]; [30],5.57%
same,max response,[5]; [31],8.94%
same,Potency,[8],inactive
same,Potency,[9],inactive
same,outcome,[10],inactive
same,max response,[11],27.9%
same,Potency,[12],inactive
same,outcome,[13],inactive
same,Potency,[14],inactive
same,outcome,[15],inactive
same,outcome,[16],inactive
same,max response,[17],1.61%
same,Potency,[18],inactive
same,max response,[19],1.7%
same,max response,[20],-6.5% (inactive)
same,activity change % (negative = inhibition),[21],-15.4% (inactive) and 6.49% (inactive)
same,Potency,[22],inactive
same,max response,[23],-2.63% (inactive) and -0.399% (inactive)
same,outcome,[24],inactive
same,max response,[25],-1.41% (inactive) and -0.459% (inactive)
same,max response,[26],-6.64% (inactive) and -7.96% (inactive)
same,Potency,[27],inactive
same,max response,[28],-3.03% (inactive) and -0.565% (inactive)
same,outcome,[29],inactive
